Sampled rows, rich in hits. Any-hit rate of the full collection: about 3.4%.
MITF primary – MITF inhibitors, primary screen, biochemical, AlphaScreen, human; Microphthalmia-associated transcription factor (Homo sapiens), O75030; AlphaScreen MITF homodimerization, bead proximity signal; inhibition, % at 2.6 µM; 0.91% of 650,000 active; AID 1259374, 2018; in the data active = inhibition above about 50%;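 note: 0% = vehicle wells with protein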
Target sequence (O75030 whole entry, looked up): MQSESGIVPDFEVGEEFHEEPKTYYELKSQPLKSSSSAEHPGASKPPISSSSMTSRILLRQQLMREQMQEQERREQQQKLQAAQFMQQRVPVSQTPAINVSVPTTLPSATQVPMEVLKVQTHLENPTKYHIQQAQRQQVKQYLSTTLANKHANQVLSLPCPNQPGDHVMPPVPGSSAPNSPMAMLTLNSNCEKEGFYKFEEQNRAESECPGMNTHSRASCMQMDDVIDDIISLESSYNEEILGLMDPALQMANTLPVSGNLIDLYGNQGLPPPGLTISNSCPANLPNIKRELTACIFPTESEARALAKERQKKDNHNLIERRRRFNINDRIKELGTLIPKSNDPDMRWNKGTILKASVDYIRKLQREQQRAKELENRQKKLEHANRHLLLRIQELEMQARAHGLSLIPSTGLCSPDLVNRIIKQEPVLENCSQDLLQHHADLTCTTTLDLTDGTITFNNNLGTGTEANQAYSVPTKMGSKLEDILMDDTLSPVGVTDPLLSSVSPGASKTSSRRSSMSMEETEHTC
GPR151 ag – activators of human GPR151, primary screen, cell-based, PathHunter beta-arrestin, luminescence; 1% of 650,000 active; activation, % at 11.2 µM; G-protein coupled receptor 151 (Homo sapiens), Q8TDV0; PathHunter beta-arrestin GPR151 cells; in the data active = activation above about 4.9%;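 note: 0% = median of compound wells and 100% = cells with positive control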
FBW7 act – FBW7 E3 ligase activators, primary screen, biochemical, AlphaScreen, human. normalized activity (activation), % at 26.1 µM. AlphaScreen FBW7–phospho-cyclin E peptide binding, activator screen. 0.13% of 650,000 active; in the data active = normalized activity above about 1.9%;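 note: purified mutant Fbw7 with reduced substrate affinity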
TEAD-YAP inh – TEAD-YAP interaction inhibition, primary screen, TEAD-YAP interaction inhibitor project, luminescence, HEK-TIYL cells | TEAD-Gal4/YAP UAS-luciferase luminescence | inhibition, % at 9.12 µM | 1.4% of 640,000 active | AID 1259422, 2018; in the data active = inhibition above about 32%;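 note: 0% = median of test compound wells and 100% = reference inhibitor wells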
GPR151 confirm – GPR151 activators, triplicate retest, confirmation, cell-based, PathHunter beta-arrestin, luminescence; GPR151 PathHunter beta-arrestin cells, 90 min; % of EA-reagent control over plate median; 6,700 tested, under 10 active; shares compounds with GPR151 ag; activation, % at 11.2 µM;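 active = mean percent activation across replicates above the confirmation screen cutoff of 4.91%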
GPR119 ag – GPR119 activators in beta-arrestin cells, counter-screen for GPR151 activator project, cell-based, PathHunter beta-arrestin, luminescence, triplicate | 90 min; 0 = compound-well median, 100 = enzyme-acceptor control | AID 1508611, 2020 | shares compounds with GPR151 ag | 0.3% of 6,700 active | activation, % at 11.2 µM;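 active = mean percent activation in the counterscreen above 29.09%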;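 note: counterscreen on off-target GPR119 to flag nonselective hits from the GPR151 activator screen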
Active calls of the source: *; / = not tested or not shown.

SMILES	MITF primary	GPR151 ag	FBW7 act	TEAD-YAP inh	GPR151 confirm	GPR119 ag
OCC1(Cc2ccccc2)CCN(Cc2cccc3nonc23)CC1	0.0	2.2	-0.2	1.6	/	/
Cc1ncc(C[n+]2csc(CCOC(=O)c3ccccc3)c2C)c(N)n1	-1.1	-0.2	-0.1	1.4	/	/
CC(C)(C1CCC(O)(C#N)CC1)C1CCC(O)(C#N)CC1 (stereo not drawn)	-3.3	1.4	-0.1	-1.2	/	/
O=C(Cn1c(-c2ccccn2)nc2ccccc21)Nc1nc2ccccc2s1	-4.7	6.0*	0.1	0.9	0.1	3.6
Fc1ccccc1C1CCN(Cc2cccnc2)CC1	35.0	-0.5	-0.1	-3.6	/	/
O=C(O)Cc1ccc(NC(=O)c2ccccc2-c2ccccc2C(=O)O)cc1	7.2	6.6*	0.0	7.5	-1.1	-10.7
Cc1cc(N2CCOCC2)nc(N2CCN(C(=O)Cc3cccs3)CC2)n1	2.8	10.5*	0.3	11.1	-0.9	-3.4
C/C(CCN1CCCc2nc(C)c(C)cc21)=N\OC[C@@H](O)COCc1ccco1	-1.8	0.1	0.1	/	/	/
Cc1ccc(C2=CC(c3ccccc3)n3nnnc3N2)cc1 (stereo not drawn)	-3.5	7.3*	0.1	-12.5	0.3	-1.4
COc1ccc(-c2n[nH]c3c2C(c2ccc(F)cc2)NC3=O)cc1 (stereo not drawn)	4.2	1.8	-0.1	14.3	/	/
CN(C)c1cccc2c(S(=O)(=O)Nc3nccnc3-c3ccc(C=O)cc3)cccc12	1.7	5.9*	0.1	1.9	2.1	-7.2
CCN(CC)c1ncnc2sc(C(=O)Nc3ccc(C)c(F)c3)c(C)c12	11.9	9.1*	0.0	0.7	-0.6	1.4
CC(=O)c1c(N=CN(C)C)nc(C)nc1-c1ccccc1	13.3	-0.2	0.1	-3.9	/	/
Cc1ccc2onc(CNC(=O)N3CCCCC3)c2c1	6.7	7.0*	0.4	-9.6	0.3	3.9
COc1ccc(CSc2nnc(C3CCCCC3)n2N)cc1	12.0	-1.1	0.0	-0.9	/	/
CCCCNC(=O)/C(=C\c1ccccc1Cl)NC(=O)c1ccc(C)cc1	-9.6	-1.2	0.0	-2.9	/	/
CC(C)C(=O)Nc1cccc(C(=O)N2CCCc3ccccc32)c1	17.7	6.5*	0.2	9.8	0.7	-1.5
COc1ccc(S(=O)(=O)N2CCC(C(=O)O)CC2)cc1Cl	-5.7	2.6	0.1	-6.1	/	/
Cc1cccc(C(=O)N2CCCC(N3CCN(c4ccccc4)CC3)C2)n1 (stereo not drawn)	16.7	0.5	0.0	-3.4	/	/
CCCN1C(=O)c2cc(C(=O)NCc3ccc(OC)cc3)ccc2C1O (stereo not drawn)	4.7	0.1	0.1	4.5	/	/
O=C(NC1CCCC1)C(c1ccncc1)N(C(=O)NCc1cccs1)c1ccncc1 (stereo not drawn)	-10.6	10.3*	0.0	-11.6	0.5	2.0
COc1cccc(N2C(=O)/C(=C/c3ccc(-c4ccc(Br)cc4)o3)C=C2c2ccccc2)c1	4.2	0.9	0.1	-12.8	/	/
O=c1oc2ccc3ccccc3c2cc1-c1nnc(-c2ccccc2Br)o1	-2.7	0.0	-0.1	-7.5	/	/
Cc1cccc(NC(=O)CCN2CCN(C/C=C/c3ccccc3)CC2)c1	17.2	4.9*	1.1	2.0	0.2	-5.6
Clc1ccc(CSc2nnnn2-c2ccccc2)cc1	9.4	-1.4	0.2	-5.5	/	/
SMILES	MITF primary	GPR151 ag	FBW7 act	TEAD-YAP inh	GPR151 confirm	GPR119 ag
CCOC(=O)c1c(NC(=O)CSc2nnc(CNC(=O)c3cccs3)n2-c2ccc([N+](=O)[O-])cc2)sc2c1CCCC2	-6.4	-0.2	0.1	-8.3	/	/
COc1ccc(NC(=S)NN2CCOCC2)cc1OC	-11.6	13.9*	-0.1	-3.8	0.8	2.0
COC(=O)C(CC(C)C)NC(=O)CSC1=NC(=O)C(c2ccccc2)C(=O)N1 (stereo not drawn)	5.0	5.6*	0.2	-0.4	-0.8	-16.1
O=C(Nc1nncs1)c1cccc(I)c1	-8.0	5.4*	-0.3	2.7	1.3	5.0
COc1ccc(OCCCOc2ccc(/C=C3/C(=N)N4OC(C)=CC4=NC3=O)cc2)cc1	-0.4	0.2	-0.1	8.9	/	/
CC(C)NC(=O)c1cnc2scc(-c3ccccc3)n2c1=O	3.2	8.5*	-0.2	2.2	2.3	3.3
CC(C)c1ccc(NC(=O)C(c2ccc3c(c2)OCO3)N(Cc2ccccc2)c2ccccc2)cc1 (stereo not drawn)	3.4	5.7*	-0.2	2.7	0.0	8.7
Cc1ccc(Nc2ncnc(N)c2[N+](=O)[O-])cc1Cl	-3.6	9.1*	-0.1	6.5	0.1	1.5
COCCOC(=O)C1=C(C)NC2=C(C(=O)CC(c3cccs3)C2)C1c1cccs1 (stereo not drawn)	-17.3	0.3	0.0	-4.8	/	/
O=C1CCC(C(=O)Nc2ccc(Cl)cc2F)=NN1	16.8	-3.5	0.4	-39.0	/	/
CC1=CCC2C(=O)N(C(C)c3ccccc3)C(=O)C2C1 (stereo not drawn)	-6.6	7.5*	0.0	1.0	-1.2	-6.7
COC(=O)c1ccccc1NC(=O)CCS(=O)(=O)c1ccc(OC)cc1	4.8	1.5	0.2	-8.9	/	/
O=C(O)c1cccc(NCc2cccc3ccccc23)c1	9.8	11.1*	-0.1	-18.7	0.2	3.5
COc1cc(/C=C2\SC(NC(C)=O)=NC2=O)ccc1OCc1ccc([N+](=O)[O-])cc1	-1.2	1.0	-0.2	-13.7	/	/
CC1(Cc2ccccc2)C(=O)Nc2ccc(-c3cccnc3)cc21 (stereo not drawn)	8.2	0.1	0.0	18.1	/	/
O=C(Nc1nnc(N2CCCC2)s1)Nc1ccc(Br)cc1F	0.1	5.6*	-0.1	-11.2	0.0	-3.3
CCc1c(C)nc2cc(-c3ccc(OC)c(OC)c3)nn2c1NCCCn1ccnc1	12.8	6.3*	0.1	-51.1	1.1	9.0
Cn1c2c(c(=O)n(C)c1=O)C(c1ccccc1Br)C1=C(CCCC1=O)N2 (stereo not drawn)	-16.5	-0.1	0.0	-64.8	/	/
O=S(=O)(c1cccs1)N1CCN(c2cc(N3CCOCC3)ncn2)CC1	2.4	-0.2	-0.3	1.3	/	/
CCOC(=O)C(C)N1C(=O)S/C(=C/c2cc(Cl)cc(OC)c2O)C1=O (stereo not drawn)	-4.9	6.7*	-0.1	-5.2	0.4	-5.4
CN(Cc1ccccc1)C(=O)c1ccc2c(=O)n(CCc3ccccc3)c(SCc3cccc([N+](=O)[O-])c3)nc2c1	-5.4	11.5*	-0.1	0.9	-0.5	-16.4
Cc1ccc(S(=O)(=O)N2CCCC2CNC(=O)Nc2ccc(Cl)cc2)cc1 (stereo not drawn)	-6.2	6.0*	0.0	4.4	-0.5	-8.5
Cc1occc1-c1nnc(SCC(=O)NC2CCCCC2C)n1C (stereo not drawn)	-0.9	-0.4	0.4	7.0	/	/

From PubChem BioAssay
